Measurements published in PubChem BioAssay.
Calls of active or inactive are those of the source.

Experiments:
[1] = compound effects on lung adenocarcinoma cell viability – A549, calcein-AM fluorescence, 48 h, basal, profiling panel (AID 1162); settings: higher = more signal
[2] = compound effects on differentiated 3T3-L1 adipocyte viability – cell-based, 3T3-L1 adipocytes, calcein-AM fluorescence, 48 h, basal, profiling panel (AID 1163); settings: 3T3-L1 adipocytes viability, higher = more signal
[3] = compound effects on hepatocellular carcinoma cell viability – HepG2, calcein-AM fluorescence, 48 h, basal, profiling panel (AID 1164); settings: higher = more signal
[4] = compound effects on multiple myeloma cell viability – MM1S, calcein-AM fluorescence, 48 h, basal, profiling panel (AID 1165); settings: higher = more signal;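 also: viability of MM1S multiple myeloma cells under basal unstimulated conditions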
[5] = calcein-AM signal in unstimulated myeloma cells – cell-based, calcein-AM fluorescence, 48 h, PK04 Diversity Set, profiling panel (AID 1166); settings: RPMI8226 myeloma viability, higher = more signal;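 also: cells grown under basal conditions without added stimulus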
[6] = JC-1 mitochondrial signal, unstimulated HepG2 cells – cell-based, JC-1 fluorescence, 24 h, 100 nL compound, profiling panel (AID 1167); settings: HepG2 mitochondrial potential, higher = more signal
[7] = JC-1 mitochondrial signal, unstimulated adipocytes – cell-based, JC-1 fluorescence, 3T3-L1 adipocytes, 24 h, 100 nL compound, profiling panel (AID 1168); settings: JC-1 mitochondrial fluorescence, higher = more signal, called active from +8 up or from −8 down
[8] = JC-1 mitochondrial signal, unstimulated myeloma cells – cell-based, JC-1 fluorescence, RPMI8226, 24 h, 100 nL compound, profiling panel (AID 1169); settings: JC-1 mitochondrial potential fluorescence, higher = more signal
[9] = JC-1 mitochondrial signal, unstimulated MM1S myeloma – cell-based, JC-1 fluorescence, 24 h, 100 nL compound, profiling panel (AID 1170); settings: MM1S mitochondrial potential, higher = more signal
[10] = resazurin metabolic signal in A549 cells – cell-based, resazurin fluorescence, 24 h, PK04 Diversity Set, profiling panel (AID 1171); settings: A549 viability, higher = more signal, called active from +8 up or from −8 down
Also: test concentration not given here.

SMILES: CC(C)N1C(=O)C[C@@](C(=O)O)(c2ccc([N+](=O)[O-])cc2)[C@H]1c1ccc(CO)cc1
- z-score [1]: 2.22
- z-score [2]: -0.246
- z-score [3]: 0.74
- z-score [4]: 0.389
- z-score [5]: 1.1
- z-score [6]: 1.52
- z-score [7]: 0.546 (inactive)
- z-score [8]: -0.108
- z-score [9]: 0.435
- z-score [10]: -0.602 (inactive)

SMILES: [N-]=[N+]=Nc1ccccc1C[C@@]1(C(=O)NCCN2CCOCC2)N=C(c2ccc(OCCCO)cc2)O[C@@H]1c1ccccc1N=[N+]=[N-]
- z-score [1]: -1.96
- z-score [2]: 0.205
- z-score [3]: -2.04
- z-score [4]: -2.94
- z-score [5]: -3.31
- z-score [6]: -0.112
- z-score [7]: -0.29 (inactive)
- z-score [8]: -1.26
- z-score [9]: -1.27
- z-score [10]: -1 (inactive)

SMILES: COc1cc(OC)c(C(O)C2C=CC3C(=O)N(Cc4ccccc4)C(=O)C3N2n2cnnc2)cc1Br (stereo not given)
- z-score [1]: -0.407
- z-score [2]: 0.767
- z-score [3]: -0.161
- z-score [4]: -0.125
- z-score [5]: -0.0145
- z-score [6]: -0.769
- z-score [7]: 0.771 (inactive)
- z-score [8]: -0.345
- z-score [9]: -0.395
- z-score [10]: -0.963 (inactive)

SMILES: Cc1ccc(F)cc1S(=O)(=O)N[C@@H]1CCN(Cc2ccc(Br)cc2)C1
- z-score [1]: -0.0023
- z-score [2]: -1.01
- z-score [3]: -0.65
- z-score [4]: -1.24
- z-score [5]: -1.29
- z-score [6]: 0.261
- z-score [7]: 0.0995 (inactive)
- z-score [8]: -0.645
- z-score [9]: -0.555
- z-score [10]: 0.728 (inactive)

SMILES: CC(C)C(CO)N1C(=O)[C@@H]2C3C(=O)OCCC/C=C\[C@H]3OC23C=CCN(Cn2nnc4ccccc42)C(=O)[C@@H]13 (stereo not given in full)
- z-score [1]: 0.225
- z-score [2]: 0.0251
- z-score [3]: 0.0343
- z-score [4]: 1
- z-score [5]: -0.224
- z-score [6]: -0.45
- z-score [7]: -0.529 (inactive)
- z-score [8]: -0.0779
- z-score [9]: -0.165
- z-score [10]: 0.173 (inactive)

SMILES: C=CC[C@@]1(C(=O)NCCCOC)N=C(c2ccc(OCCCO)cc2)O[C@@H]1c1ccccc1
- z-score [1]: 0.689
- z-score [2]: 0.457
- z-score [3]: 0.83
- z-score [4]: 0.611
- z-score [5]: 0.751
- z-score [6]: -0.166
- z-score [7]: 1.21 (inactive)
- z-score [8]: -0.323
- z-score [9]: 0.193
- z-score [10]: -0.706 (inactive)

SMILES: C=CC[C@]1(C(=O)N2CCOCC2)COC(c2ccc(OCCCO)cc2)=N1
- z-score [1]: -0.559
- z-score [2]: 0.147
- z-score [3]: -0.814
- z-score [4]: -0.405
- z-score [5]: -1.21
- z-score [6]: -0.658
- z-score [7]: -0.142 (inactive)
- z-score [8]: 0.846
- z-score [9]: -0.422
- z-score [10]: 1.47 (inactive)

SMILES: CCOC(=O)C[C@H]1[C@H](OC(=O)Cc2ccc3c(c2)OCO3)[C@@H](NC(=O)c2ccc3ccccc3n2)c2cc(OCCCO)ccc2N1C(=O)c1ccccc1
- z-score [1]: 0.776
- z-score [2]: 0.288
- z-score [3]: 0.731
- z-score [4]: 0.26
- z-score [5]: -1.09
- z-score [6]: 2.52
- z-score [7]: 0.0925 (inactive)
- z-score [8]: -0.169
- z-score [9]: -1.07
- z-score [10]: 0.231 (inactive)

SMILES: CC(C)(C)OC(=O)CC[C@@]1(C(=O)NCC(O)CO)N=C(c2ccc(OCCCO)cc2)O[C@@H]1c1ccccc1CN=[N+]=[N-] (stereo not given in full)
- z-score [1]: 1.25
- z-score [2]: 0.478
- z-score [3]: -0.0162
- z-score [4]: -0.217
- z-score [5]: -0.34
- z-score [6]: 0.0542
- z-score [7]: 0.0122 (inactive)
- z-score [8]: -0.418
- z-score [9]: 1.12
- z-score [10]: 0.0255 (inactive)

SMILES: C=CCC(OC(C)=O)[C@@H]1[C@@H](N(Cc2ccc(-c3cccc(C(F)(F)F)c3)o2)C(=O)c2ccc(-c3ccccc3)cc2)c2cc(OCCCO)ccc2N1C(=O)Cc1ccc2ccccc2c1 (stereo not given in full)
- z-score [1]: -0.713
- z-score [2]: 1.22
- z-score [3]: 0.374
- z-score [4]: 0.502
- z-score [5]: -1.15
- z-score [6]: 1.66
- z-score [7]: 0.437 (inactive)
- z-score [8]: -0.807
- z-score [9]: 0.0299
- z-score [10]: 0.378 (inactive)

SMILES: CCCCCCCCCCC(O)C1C=CC2C(=O)N(c3ccccc3)C(=O)C2N1Nc1ccc(C#N)cc1 (stereo not given)
- z-score [1]: -2.09
- z-score [2]: 0.0958
- z-score [3]: -4.9
- z-score [4]: -3.73
- z-score [5]: -4.13
- z-score [6]: -3.28
- z-score [7]: -0.15 (inactive)
- z-score [8]: -0.939
- z-score [9]: -0.469
- z-score [10]: -0.186 (inactive)

SMILES: CC(C)NC(=O)[C@@]1(c2ccc([N+](=O)[O-])cc2)CC(=O)N(C2CCCCC2)[C@@H]1c1ccc(CO)cc1
- z-score [1]: -0.68
- z-score [2]: -0.773
- z-score [3]: -0.297
- z-score [4]: -0.0629
- z-score [5]: -0.402
- z-score [6]: 1.46
- z-score [7]: 1.4 (inactive)
- z-score [8]: 0.172
- z-score [9]: -0.123
- z-score [10]: 1.38 (inactive)

SMILES: CO[C@H]1O[C@H](CO)[C@@H](OC(=O)Nc2ccccc2)[C@H](OC(=O)c2cc3ccccc3[nH]2)[C@H]1OC(=O)c1cc2ccccc2[nH]1
- z-score [1]: -0.14
- z-score [2]: 0.544
- z-score [3]: 0.131
- z-score [4]: -0.294
- z-score [5]: -0.939
- z-score [6]: 1.12
- z-score [7]: 2.46 (inactive)
- z-score [8]: -0.766
- z-score [9]: -0.61
- z-score [10]: -2.51 (inactive)

SMILES: [N-]=[N+]=Nc1ccccc1C[C@]1(C(=O)N2CCOCC2)COC(c2ccc(OCCCO)cc2)=N1
- z-score [1]: 0.462
- z-score [2]: 1.31
- z-score [3]: -0.603
- z-score [4]: -1.43
- z-score [5]: -0.314
- z-score [6]: 0.943
- z-score [7]: -0.491 (inactive)
- z-score [8]: -0.571
- z-score [9]: 0.615
- z-score [10]: 1.63 (inactive)

SMILES: NC(=O)[C@@]1(Cc2ccccc2)COC(c2ccc(OCCCO)cc2)=N1
- z-score [1]: -0.291
- z-score [2]: -0.0025
- z-score [3]: 0.532
- z-score [4]: 0.064
- z-score [5]: -0.453
- z-score [6]: -0.798
- z-score [7]: -0.392 (inactive)
- z-score [8]: -0.759
- z-score [9]: -0.172
- z-score [10]: 0.138 (inactive)
